Bioassay records from PubChem.
The list is not random: actives were taken first. Their share in the collection is about 10%.
GPT2 inh – Primary qHTS assay for inhibitors of Glutamate pyruvate transaminase 2 (GPT2); actives 0.25% (n = 100,000); Potency, µM (top dose mostly 57.7 µM), for the others: at the top dose activity change, negative = inhibition, usual class: inhibitors; AID 1671188, 2021; Recombinant GPT2, coupled pyruvate oxidase/HRP Amplex Red fluorescence; further: nearly all actives have a fitted effect of over 60% in size
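Fluorescence of coupled pyruvate oxidase/HRP/Amplex Red system (50uM Amplex, 30 min, dark) reports pyruvate formed by GPT2. Enzyme reaction: 10ng/uL GPT2, 2mM L-alanine, 250uM a-KG, 30 min room temperature, pH 7.5; 50uM AOA control.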
FLuc inh – Firefly luciferase inhibition profiling of diverse chemical library using quantitative high-throughput screening; Luciferin 4-monooxygenase (Photinus pyralis), P08659; purified P. pyralis luciferase, luminescence, biochemical; actives 2.5% (n = 76,000); Potency, µM (titrated, usually from 115 µM), usual class: inhibitors; further: nearly all actives have a fitted effect of over 65% in size
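FLuc 10nM, D-luciferin 10uM, ATP 10uM, Mg acetate 10mM, Tris acetate pH 7.5, Tween/BSA; cpd qHTS; enzyme added last; CCD luminescence.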
HEK cytotox – Cytotoxic Profiling in HEK 293 Cell Line of Diverse Libraries Using Quantitative High-Throughput Screening | AID 1345083, 2018 | HEK 293 viability, ATP luminescence (CellTiter-Glo), 48-72 h | actives 6.6% (n = 94,000) | Potency, µM (top dose mostly 115 µM), without a hit: at the top dose activity change, negative = cytotoxicity, hits mostly inhibitors; further: nearly all actives have a fitted effect of over 60% in size
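Cells seeded first (HEK 293, 250 cells/well), then compound added by pintool. Incubation ran 48 or 72 hr at 37 degree Celsius. CellTiter-Glo was added and luminescence imaged after 10 min at room temperature.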
NIH3T3 tox – Cytotoxic Profiling in NIH 3T3 Cell Line of Diverse Libraries Using Quantitative High-Throughput Screening; NIH 3T3 viability, CellTiter-Glo ATP luminescence, 48-72 h; Potency, µM (titrated, usually from 96.7 µM), inactives show at the highest dose activity change, negative = cytotoxicity, actives largely listed as inhibitors; actives 4.3% (n = 94,000); AID 1345082, 2018; further: nearly all actives have a fitted effect of over 55% in size
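Cells were seeded at 400 per well, treated with pin-transferred compound, and kept 48 or 72 hr at 37 °C before CellTiter-Glo addition and luminescence imaging of cellular ATP.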
NPR1 antag – Natriuretic polypeptide receptor (hNpr1) antagonism - Primary qHTS; Atrial natriuretic peptide receptor 1 (Homo sapiens), P16066; HEK293 hNpr1 GloSensor cGMP, ANP-stimulated luminescence; Potency, µM (series often up to 46.3 µM), inactives show at the top dose activity change, negative = inhibition, most hits filed as inhibitors; actives 1.6% (n = 76,000); calls by dose curve; further: nearly all actives have a fitted effect of over 60% in size
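Compound pre-incubated 30 min at room temperature on GloSensor-loaded HEK293 cells stably carrying hNpr1 and the pGS-40F cGMP biosensor. Stimulation uses hNppA at 0.1 nM final; luminescence is taken at baseline and 20 min post-agonist.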
The depositor's hits bear a star; i = inactive; ? = inconclusive; / = not tested or not shown; ! = a repeat was not active; [ ] = remark or other dose. Unless noted, the call rests on the fitted dose curve; in most records, active means well fitted curve in the direction sought with a large enough effect; inconclusive means small, poorly fitted or top-dose-only effect, or another doubt; inactive means no such curve, though single readings can be large; an effect the other way counts as inactive or inconclusive. On the % scale 0 is the no-effect control and ±100 the full control effect; potency means the concentration at half of the fitted maximal effect.

SMILES	GPT2 inh	FLuc inh	HEK cytotox	NIH3T3 tox	NPR1 antag
Cc1ccsc1-c1[nH]nc2ncc(-c3ccccc3)nc12	?	i	?	?	-11%[70.6 µM]
COc1ccc(-c2cc(N3CCCN(C(=O)c4cc5ccccc5[nH]4)CC3)n[nH]2)cc1	i	?	45µM*	35µM*	-19%
CN1[C@H]2CC[C@@H]1CN(C(=O)c1cc(-c3ccc(O)cc3)n[nH]1)CC2	1%	i	-6%	-17%	-3%
COc1ncccc1-c1nc(-c2c(C)noc2C)cc2cc(C(C)C)oc12	-4%[88.5 µM]	i	89µM*	?	1%[70.6 µM]
Cc1cccc(CN2CCc3nc(C(=O)NCc4ccccc4)oc3CC2)c1	0%[88.5 µM]	i	?	?	-27%[70.6 µM]
COCC1CN(S(=O)(=O)c2cccc(F)c2)CC12CCOCC2 (centres undefined)	i	i	-11%	-8%	2%
O=C(Cc1c[nH]c2ncc(-c3cccnc3)cc12)Nc1ccc(F)cc1	0%[88.5 µM]	i	?	28µM*	-15%[70.6 µM]
O=C(Nc1ccccc1F)NC1CCN(Cc2cccc(-c3cccs3)c2)CC1	3%	/	25µM*	25µM*	/
NC(=O)NCC(=O)NC1CCCN(c2nc3ccccc3s2)C1 (centres undefined)	1%[11.5 µM]	i	1%	-3%	2%
COc1ccc(N2CC(c3noc(-c4ccc(F)cc4)n3)CC2=O)cc1OC (centres undefined)	-4%	i	?	-17%	-11%
CC1(C)C(=O)N(CCOc2ccccc2)[C@H]2CN(c3cccc(C(F)(F)F)c3)C[C@@H]2[S+]1(=O)[O-]	-17%	i	18µM*	11µM*	2%
COc1ccccc1-c1ccc(C(=O)N2CCC(NC(=O)Cc3ccc(F)cc3)CC2)cc1	-8%	/	?	45µM*!	/
COc1ccccc1-c1nc(-c2c(C)noc2C)cc2[nH]c(C)cc12	1%[88.5 µM]	i	?	25µM*	-14%[70.6 µM]
COc1ccc(-c2cc3c(cn2)CN(Cc2ccccc2)CCN3)cc1OC	i	?	?	45µM*	-13%[70.6 µM]
COc1cc(NC(=O)C2CCc3ncc(-c4ccsc4)n3C2)cc(OC)c1 (centres undefined)	-12%	i	?	?	-14%
Cc1cnc(C2CC2)n1C1CCN(C(=O)CC(C)C)CC1	-30%	i	i	0%	1%
COc1ccc(C(=O)N2CCOCC3(CN(Cc4ccccc4)C3)C2)c(OC)n1	1%[88.5 µM]	i	45µM*	32µM*	3%[70.6 µM]
COc1ccc(Nc2ccnc(N3CCCC(C(=O)NCc4ccccc4Cl)C3)n2)cc1 (centres undefined)	i	/	35µM*	35µM*	/
O=C(c1ccc2nc(-c3ccc(F)cc3)cn2c1)N1C[C@@H]2CCCN[C@@H]2C1	3%	?	-20%	?	2%
O=C(NCc1ccc(F)cc1)C1CCc2sc(C(=O)N3CCCC3)cc2C1 (centres undefined)	i	i	50µM*	?	-2%
CN(Cc1nc2ccc(F)cc2[nH]1)c1cc(C2CC(O)C2)ncn1 (centres undefined)	-11%	i	-3%	-28%	7%
O=[S+]1([O-])NCC2(CCN(CC3CCOCC3)CC2)Oc2ncccc21	-1%	/	i	i	/
Cc1ccc(-c2ncc(NC(=O)c3ccc(F)c(F)c3)cn2)cc1	i	i	9%	i	5%
COc1ccc(NC(=O)Cn2c(C)cc3nc4n(c(=O)c32)CCCC4)cc1	5%	i	5%	-6%	1%
O=C(NC1CCCC1)C1CCCCN1Cc1ccc(-c2ccsc2)cc1 (centres undefined)	0%	/	25µM*	?	/
SMILES	GPT2 inh	FLuc inh	HEK cytotox	NIH3T3 tox	NPR1 antag
O=C(NCC1CCCO1)c1cc(-c2ccccc2F)cc2c1OCCN2Cc1cccnc1 (centres undefined)	i	i	?	?	-8%
Cc1cccc(-c2noc([C@@H]3Cc4nc[nH]c4CN3C(=O)COCC(=O)O)n2)c1	-11%[88.5 µM]	56µM*	-8%[172 µM]	-28%[174 µM]	-1%[70.6 µM]
Cc1nc(CN2Cc3nc(-c4ccc(Cl)cc4)ccc3OCC2=O)cs1	-2%[88.5 µM]	i	?	?	?
COc1ccc(Nc2ccnc(N3CCC(NC(=O)c4ccc(OC)cc4)CC3)n2)cc1	-15%	/	?	?	/
O=C(Nc1ccc(F)cc1)C1CCN(C(=O)c2ncn3c2COC(c2ccc(F)cc2)C3)CC1 (centres undefined)	i	32µM*	0%	-17%	-13%
OC[C@@H]1CN(C2CCCC2)C[C@H]1c1nc(-c2cccnc2)no1	i	32µM*	-6%	0%	-2%
COc1ccc(Cn2c(C3CCN(C(=O)Cc4ccc(Cl)cc4)CC3)n[nH]c2=O)cc1	-17%	i	?	35µM*	-13%
CC(C)NC(=O)N[C@H]1CCN2C(=O)c3cc(-c4ccccc4F)ccc3NC(=O)[C@@H]2C1	?	i	?	-26%[174 µM]	1%[70.6 µM]
Cc1cc(C)c(CNC(=O)c2nc(-c3cncnc3)cc3c2ccn3C(C)C)c(=O)[nH]1	i	i	?	?	5%[70.6 µM]
COc1cccc(-c2nc(-c3c(C)noc3C)cc3cc(C)oc23)c1	-6%[88.5 µM]	i	?	?	3%[70.6 µM]
CCCCCNC(=O)C1CCCN(c2nccc(Nc3ccccc3OC)n2)C1 (centres undefined)	-1%	/	40µM*	?	/
O=C(CCn1cnnn1)N1CCCC(CCc2cccc(C(F)(F)F)c2)C1 (centres undefined)	?	i	18µM*	?	-13%
COc1ccccc1CNC(=O)C1CCCN1c1nccc(Nc2ccccc2F)n1 (centres undefined)	i	/	40µM*	?	/
CCN1c2cc(C(=O)Nc3ccc(C)cc3)ccc2C(=O)N2CCCC21 (centres undefined)	i	i	5%	-3%	6%
CCNc1ccnc(NC2CCCc3c2cnn3-c2ccc(C)c(C)c2)n1 (centres undefined)	-43%	?	40µM*	28µM*	3%
O=C1COCC2(CN1Cc1ccccc1)CN(c1cccnc1)C2	?	i	-29%[172 µM]	89µM*	-2%[70.6 µM]
O=C1Cc2c(-c3cccc4ccccc34)n[nH]c2CN1CCc1ccncc1	-12%[88.5 µM]	i	79µM*	?	-5%[70.6 µM]
